Consider 40 molecules from PubChem BioAssay (Tox21).

Records with an inconclusive call do not appear. Entries that show only a call come without a potency. Values without a mark were called inactive. Activity calls are given as the source filed them. The call rests on the fitted dose curve.

The target of the assay is D(2) dopamine receptor (Homo sapiens) (UniProt P14416). The assay can be described thus: Dopamine D2 receptor (DRD2) small molecule agonists, cell-based qHTS assay (AID 1963594). Further: nearly all actives have a fitted effect of over 35% in size. The settings on record: HEK293-DRD2 cAMP HTRF, agonist mode, 30 min; series mostly up to 92.4 µM. From the text: National Center for Advancing Translational Sciences [NCATS]
Sequence of D(2) dopamine receptor (Homo sapiens) (P14416 whole entry, looked up): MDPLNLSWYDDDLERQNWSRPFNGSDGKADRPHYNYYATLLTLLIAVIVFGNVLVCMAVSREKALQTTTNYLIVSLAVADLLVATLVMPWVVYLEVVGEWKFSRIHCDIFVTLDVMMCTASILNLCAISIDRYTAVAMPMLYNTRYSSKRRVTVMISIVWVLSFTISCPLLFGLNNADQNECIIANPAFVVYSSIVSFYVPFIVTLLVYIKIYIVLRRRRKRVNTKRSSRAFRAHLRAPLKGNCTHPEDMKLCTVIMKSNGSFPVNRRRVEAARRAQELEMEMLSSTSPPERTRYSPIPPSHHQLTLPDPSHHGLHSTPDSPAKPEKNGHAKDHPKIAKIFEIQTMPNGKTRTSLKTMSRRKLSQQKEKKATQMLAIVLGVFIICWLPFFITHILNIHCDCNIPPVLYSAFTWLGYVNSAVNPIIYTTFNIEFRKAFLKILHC
Division of Preclinical Innovation [DPI]
U.S. Environmental Protection Agency [EPA]
National Institutes of Environmental Health Sciences [NIEHS]
National Toxicology Program [NTP]
U.S. Food and Drug Administration [FDA]
DRD2 is the D2 subtype of the dopamine receptor, which is coupled to Gi subtype of G protein-coupled receptor. This G protein-coupled receptor inhibits adenylyl cyclase activity. The DRD2-HEK293 cell line stably expressing D2 dopamine receptor can be used for screening agonists and antagonists of interactions between D2 and its ligands. The Hek293-DRD2 cAMP assay is based on HTRF technology. It measures changes of cAMP accumulation in response to Gi coupled GPCR activation or inhibition.
Tox21 Assay Protocol Summary:
DRD2-Hek293 cells were dispensed at 600 cells/3uL/well in 1536-well white plates using a Multidrop Dispenser. After the assay plates were incubated at a 37 C/5% CO2 incubator for 24 h, 1 uL of Ro20-1724 at final concentration of 0.1 mM was transferred to the assay plate by a Flying Reagent Dispenser. Following Ro20-1724 addition, 23 nL of compound dissolved in DMSO, positive controls or DMSO only was added to the assay plates via Wako pintool station. The assay plates were incubated at room temperature for 10 min. Next, 1 uL of NKH477 at 200nM was added into the plates. After the assay plates were incubated at room temperature for an additional 30 min, 2.5 ul/well of cAMP-d2 and 2.5 ul/well of anti-cAMP-cryptate were added respectively into the assay plates using a Flying Reagent Dispenser. The plates were incubated at room temperature for 1 h. The fluorescence intensity in the plates was measured at 340 nm excitation and 665 & 620 nm emission by an Envision plate reader.
(In general: In qHTS, concentration-response curves come from the screen itself.)
Take `COc1ccc(OC)c(Cl)c1`: the Potency entry was “inactive”.
Still for that read-out and setting: the same measure for `O=C(O)CCCl`: “inactive”; for `CCCCCCCCCCCCCOS(=O)(=O)O`: “inactive”; for `COc1ccc2cc(CCC(C)=O)ccc2c1`: “inactive”.
On the same count and under the same terms, the same measure for `NCCCN1CCOCC1`: “inactive”.
The same measure, in the same setting: the value for `COc1cc(NCc2ccc3nc(N)nc(N)c3c2C)cc(OC)c1OC` was “inactive”.
`COc1nccnc1CC(C)C`: the Potency entry was “inactive”.
The same measure, in the same setting: the value for `CCc1c(C)cc(N)c(CC)c1N` was “inactive”; that for `c1csc(SSc2cccs2)c1` was “inactive”.
Still for that read-out and setting: the same measure for `C=Cc1ccc(O)c(OC)c1`: “inactive”; for `NCCCN(CCO)CCO`: “inactive”; for `CCCOC(OCCC)OCCC`: “inactive”.
Still for that read-out and setting: the value for `CC(C(=O)O)c1ccc2c(c1)[nH]c1ccc(Cl)cc12` (stereo not given) was “inactive”.
For `C=C/C=C/C=C/CCCCC`, the activation was -0.0392% [at 19 µM].
With `C[C@@H](NCCCc1cccc(C(F)(F)F)c1)c1cccc2ccccc12`, the Potency entry was “inactive”.
For `Cc1c[nH]c(=O)[nH]c1=O`, the Potency result was “inactive”.
The same measure, in the same setting: the same measure for `CC(=O)c1ccc2c(c1)N(CCCN(C)C)c1ccccc1S2`: “inactive”; for `CCCNC(C)(C)COC(=O)c1ccccc1`: “inactive”.
Still for that read-out and setting: the value for `Clc1ccc(Cn2c(CN3CCCC3)nc3ccccc32)cc1` was “inactive”; that for `CN(C)[C@@H](CCOc1cccc2ccccc12)c1ccccc1` was “inactive”.
In the case of `CSc1ccc(O)cc1C`, the Potency entry was “inactive”.
Consider `CCOC(=O)C(F)(F)F`, for which the Potency entry is “inactive”.
On the same count and under the same terms, the same measure for `Cc1c(F)c(N2CCNC(C)C2)cc2c1c(=O)c(C(=O)O)cn2C1CC1` (stereo not given): “inactive”.
The same measure, in the same setting: the same measure for `O=C(Nc1ncc([N+](=O)[O-])s1)c1cccs1`: “inactive”.
The same measure, in the same setting: the value for `CN(C)c1ccc(N=Nc2ccccc2C(=O)O)cc1` was “inactive”; that for `Cc1ccc(S(=O)(=O)NC(=O)NC2CCCCC2)cc1` was “inactive”.
In the case of `CCCCCCCCCC[N+](C)(CCCCCCCCCC)CCC[Si](OC)(OC)OC`, the Potency result was “inactive”.
For the molecule `Nc1ccc(/C=C/c2ccc(N)cc2S(=O)(=O)O)c(S(=O)(=O)O)c1`, the activation is -13.5% [at 0.349 µM].
In the case of `C[C@H](CCC(=O)O)[C@H]1CC[C@H]2[C@@H]3[C@H](O)C[C@@H]4C[C@H](O)CC[C@]4(C)[C@H]3CC[C@]12C`, the Potency entry was “inactive”.
On the same count and under the same terms, the value for `O=C(O)c1cc(C(=O)O)cc(C(=O)O)c1` was “inactive”; that for `CS(=O)(=O)CCNCc1ccc(-c2ccc3ncnc(Nc4ccc(OCc5cccc(F)c5)c(Cl)c4)c3c2)o1` was “inactive”; that for `COc1cc([C@@H]2c3cc4c(cc3[C@@H](O[C@@H]3O[C@@H]5CO[C@@H](C)O[C@H]5[C@H](O)[C@H]3O)[C@H]3COC(=O)[C@H]23)OCO4)cc(OC)c1O` was “inactive”.
Still for that read-out and setting: the same measure for `CC1(O)CSC(C)(O)CS1` (stereo not given): “inactive”; for `O=C1c2ccccc2Cc2ccccc21`: “inactive”; for `CCCOc1sc(C(=O)N2CCC(c3cc(CN)ccc3F)CC2)c(C)c1Br`: “inactive”.
As for `COC(=O)C1=C(C)NC(C)=C(C(=O)O[C@@H]2CCCN(Cc3ccccc3)C2)[C@@H]1c1cccc([N+](=O)[O-])c1`, the Potency result is “inactive”.
On the same count and under the same terms, the value for `COC(=O)CC(=O)C(C)(C)C` was “inactive”.
Still for that read-out and setting: the value for `CCCCCCOC(=O)CCCCCCCC(=O)OCCCCCC` was “inactive”.
Turning to `O=C(O)[C@@H]1CSCN1`, the Potency entry was “inactive”.
On the same count and under the same terms, the same measure for `COc1ccc(CCN(C)CCCN2CCc3cc(OC)c(OC)cc3CC2=O)cc1OC`: “inactive”.
